CHOP inhibitor: blocks CHOP induction under ER stress | CHO-K1 CHOP-promoter luciferase, tunicamycin-induced, 15-18 h | inhibition, % at 10 µM | actives 3.8% (n = 220,000);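 active = compounds that reduced the stress-induced luciferase reporter signal by more than about 70% of percent inhibition, limit read from the data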;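 note: 0% = tunicamycin plus vehicle and 100% = wells without tunicamycin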
S1P4 antag: human S1P4 receptor antagonism. O95977. S1P4-expressing cells, antagonist mode, reporter read-out. inhibition, % at 4.98 µM. actives 0.26% (n = 220,000); in the data active = inhibition above about 29%;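 note: 0% = wells stimulated with agonist and 100% = vehicle wells without agonist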
Target sequence (O95977 whole entry, looked up): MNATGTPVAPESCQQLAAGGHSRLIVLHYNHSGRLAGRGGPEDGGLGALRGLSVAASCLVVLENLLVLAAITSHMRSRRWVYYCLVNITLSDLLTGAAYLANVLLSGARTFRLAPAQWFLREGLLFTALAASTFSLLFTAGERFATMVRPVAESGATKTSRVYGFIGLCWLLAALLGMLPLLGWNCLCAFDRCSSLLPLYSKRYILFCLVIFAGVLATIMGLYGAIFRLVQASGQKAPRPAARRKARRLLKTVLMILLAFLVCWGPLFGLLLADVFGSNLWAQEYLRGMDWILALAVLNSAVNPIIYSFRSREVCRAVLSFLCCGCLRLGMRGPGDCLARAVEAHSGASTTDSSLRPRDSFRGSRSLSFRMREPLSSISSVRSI
S1P4 agonist: agonists of human S1P4 receptor. O95977. S1P4-expressing cell line, agonist reporter assay. activation, % at 4.98 µM. actives 0.35% (n = 220,000). AID 1509; in the data active = activation above about 11%;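 note: 0% = DMSO vehicle and 100% = reference agonist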
Hsp70 activator: switches on Hsp70 transcription; activation, % at 10 µM; HeLa Hsp70 promoter luciferase reporter, luminescence; scaled: vehicle 0, proteasome-inhibitor control 100%; actives 0.04% (n = 200,000); AID 1203;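 active = activation above the mean across all tested compounds plus 3 SD, cutoff set per campaign, cut at about 5.5% in these data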;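 note: 100% = MG132 at 30 µM as the positive control and 0% = DMSO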
CHOP inh conf: confirmation of CHOP induction inhibitors. inhibition, % at 10 µM. shares compounds with CHOP inhibitor. actives 45% (n = 2,100). CHO-CHOP promoter luciferase reporter, tunicamycin-induced, luminescence;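 active = mean of three repeat readings of reporter signal inhibition above a set limit, cut at about 70% in these data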;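 note: 0% = tunicamycin plus vehicle and 100% = wells lacking tunicamycin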
* = called active by the depositor; nt = no result given. Sampled rows, rich in hits. Any-hit rate of the full collection: about 4.2%.

SMILES	CHOP inhibitor	S1P4 antag	S1P4 agonist	Hsp70 activator	CHOP inh conf
CNc1nc(N/N=C/c2cc3c(cc2[N+](=O)[O-])OCO3)nc(Nc2ccccc2)n1	105.8*	-10.5	1.6	0.1	24.9
Cc1cc(NC(=O)CSc2nnc(-c3c[nH]c4ccccc34)n2-c2ccc(Cl)cc2)no1	105.5*	-15.8	1.6	0.3	-19.6
COc1ccc(NC(=O)c2cc(-c3cc(C)cc(C)c3O)n[nH]2)cc1Cl	103.5*	-2.5	-0.9	-0.2	102.0*
Cc1ccccc1NC(=O)c1ccc(-c2ccc(Cl)cc2Cl)o1	59.9	-8.4	0.6	-0.5	nt
O=P(Cc1ccccc1)(c1ccccc1)c1ccccc1	-28.4	-8.2	3.1	-0.5	nt
C=CC[n+]1c(C)csc1Nc1ccc(C(=O)O)cc1	-10.2	4.4	1.1	-0.3	nt
O=C(/C=C\Nc1ccc2c(c1)OCO2)c1ccc2c(c1)OCO2	37.4	-4.0	0.7	-0.2	nt
CCCC1/C(=N/O)CC(c2ccccc2)NC1c1ccccc1 (stereo unspecified)	105.5*	6.2	-0.4	0.2	34.9
CCOC(=O)Cc1ccc(NS(=O)(=O)c2ccc(SC)cc2)cc1	51.3	-18.6	0.7	-0.3	nt
CC(C)(C)n1nnnc1CN(Cc1ccc(F)cc1)Cc1ccco1	100.6*	-22.4	-0.1	-0.4	62.3
C=CCn1c(CCNC(=O)c2ccc(Cl)c(Cl)c2)nnc1SCCOc1ccc(OC)cc1	97.3*	3.9	-0.2	0.0	81.0*
C/C(CCc1ccc2c(c1)OCO2)=N\N=C(/N)SC1CC(=O)N(c2ccc(Cl)cc2)C1=O (stereo unspecified)	97.2*	13.2	0.3	0.5	2.0
O=C(Oc1cccc2cccnc12)c1ccc(N2C(=O)C3C4CCC(C4)C3C2=O)cc1 (stereo unspecified)	6.7	-15.8	0.7	-0.5	nt
Oc1ccc(-c2nccc(-c3ccc(Cl)cc3)n2)cc1	38.9	-7.5	1.6	-0.1	nt
COc1ccccc1NC(=O)c1c(N=Cc2ccccc2O)cnn1C	100.7*	-15.4	0.5	0.5	14.0
CC(=O)Nc1ccc(C(=O)N/N=C/c2cc(Br)cc(Br)c2O)cc1	104.6*	-9.3	-2.2	-0.1	35.0
NC(=S)NC(=O)/C=C/c1ccccc1	4.1	-17.6	1.0	-0.3	nt
C=CCOc1ccc2c(c1)C(=NO)c1cc(OCC=C)ccc1-2	104.1*	-19.0	2.1	-0.2	58.9
N/C(=N\N=C\c1ccc2c(c1)OCO2)SC1CC(=O)N(c2ccc(C(=O)O)cc2)C1=O (stereo unspecified)	23.2	-18.4	0.6	-0.1	nt
COc1ccc(C(CC(=O)c2ccccc2)C2CCCCC2=O)cc1 (stereo unspecified)	57.6	1.3	-0.3	-0.3	nt
O=C(O)CCc1nn2c3ccccc3n(CC(=O)O)c2nc1=O	37.7	-8.6	-0.4	-0.2	nt
CN(/N=C/c1ccncc1)c1cnn(-c2ccc(F)c(Cl)c2)c(=O)c1Cl	100.2*	14.4	0.0	0.1	3.3
CCOC(=O)c1sc(NC(=O)C2CCC2)cc1C	-23.2	-4.8	0.7	-0.2	nt
CCCCNC(=O)C1CC(c2cccc([N+](=O)[O-])c2)=NO1 (stereo unspecified)	23.7	0.4	2.8	-0.2	nt
COc1ccc(/C=C2\C(=O)NC(=S)N2C(=O)c2ccc(F)cc2)cc1	97.3*	-9.3	0.2	-0.1	25.9
SMILES	CHOP inhibitor	S1P4 antag	S1P4 agonist	Hsp70 activator	CHOP inh conf
COc1ccc(NC(=O)C(CC(=O)O)C(C)c2ccccc2)cc1 (stereo unspecified)	10.8	-26.8	-1.2	0.0	nt
CC1CCCC(NC(=O)COC(=O)/C=C/c2ccc3c(c2)OCO3)C1C (stereo unspecified)	97.9*	-9.3	-0.2	-0.4	96.0*
COc1ccc(C(=O)N2C(=O)c3ccc(N)cc3C2=O)cc1	43.1	-1.0	1.9	0.0	nt
CCc1ccccc1NC(=O)c1onc(C)c1Cl	7.8	-7.3	1.6	0.1	nt
Cc1ccc2nc(/C(C#N)=C/c3ccc(-c4cccc([N+](=O)[O-])c4)o3)[nH]c2c1	108.0*	-8.6	0.0	-0.3	51.8
Cc1c(CN2CCC(CO)(CCOc3ccccc3)CC2)[nH]c2c(Cl)cccc12	105.4*	-8.9	-1.6	-0.4	71.1*
O=C(COc1nc2ccccc2nc1N1CCOCC1)NC1CCCCC1	-12.2	-0.5	-0.1	-0.5	nt
CN(CCCC[C@H](CNCc1ccc(-c2ccccc2)cc1)N1C[C@H](c2ccccc2)N(CCc2ccc(Cl)c(Cl)c2)C(=O)C1=O)Cc1ccc(-c2ccccc2)cc1	106.9*	nt	nt	nt	111.8*
NC(=O)CC(NC(=O)Cc1cccc2ccccc12)c1ccc(NCc2ccccc2)c([N+](=O)[O-])c1 (stereo unspecified)	101.0*	nt	nt	nt	91.4*
CCOc1cc(C=C2C(=O)c3ccccc3C2=O)ccc1OCC(=O)Nc1ccc(C)cc1	6.1	0.2	-1.3	-0.2	nt
COc1ccc(/C=C/C(=O)NCc2cccnc2)cc1	15.0	-26.4	-0.8	-0.1	nt
CCOc1ccc(CNc2ccc(CNc3ncn[nH]3)cc2)cc1	5.5	-5.6	0.6	-0.3	nt
C=CCOc1ccc(/C=C2\SC(=Nc3cccnc3)NC2=O)cc1	101.1*	4.5	-0.2	nt	-3.3
O=C(CNc1ccc(F)cc1)c1ccccc1	63.2	4.3	-2.0	-0.2	nt
Cc1ccc(/C=N/NC(=O)CSCc2ccc(Cl)cc2)cc1	110.5*	-2.9	-0.2	-0.2	88.9*
O=C1c2ccccc2C(=O)C12OC2c1ccc(Cl)cc1 (stereo unspecified)	109.0*	-2.8	1.2	-0.3	-21.2
NC(N)=N/N=C/c1ccc(OCc2ccc(Cl)cc2)cc1	107.2*	-20.3	0.3	0.5	2.8
O=C(c1ccc(Cl)cc1)c1c[nH]c(C(=O)NNc2cccc(Cl)n2)c1	99.7*	7.6	-0.5	-0.3	95.6*
COc1ccc2[nH]c(=O)c(CN(Cc3cccs3)Cc3nnnn3C(C)(C)C)cc2c1	46.8	-10.9	-1.5	-0.4	nt
Cc1nc(N2CCN(c3ccccc3)CC2)[nH]c(=O)c1CCC(C)C	15.4	-5.7	1.1	0.1	nt
CCCCCCCCNC(C)C(O)c1ccc(SC(C)C)cc1 (stereo unspecified)	108.5*	-11.9	0.3	-0.3	128.4*
O=C1COc2ccc(C(=O)CCl)cc2N1	100.7*	24.5	1.0	nt	18.4
Cc1cccc(/C=N\NC(=O)c2ccc(Cl)cc2)c1O	98.0*	-25.1	0.2	-0.1	16.7
Cc1sc(NC(=O)c2cccc([N+](=O)[O-])c2)c(C(N)=O)c1-c1ccc(C(C)(C)C)cc1	106.7*	-15.5	0.8	-0.4	138.7*
NC(=O)CC(NC(=O)Cc1ccc(Br)cc1)c1ccc(NCCc2cccc(F)c2)c([N+](=O)[O-])c1 (stereo unspecified)	-2.3	nt	nt	nt	nt
Cn1c(C(=O)N2CCCC(C(=O)NCc3cccs3)C2)cc2sccc21 (stereo unspecified)	20.7	-0.2	0.6	0.2	nt
CCOC(=O)c1sc(-c2cccc(C(F)(F)F)c2)nc1O	3.8	16.6	0.3	nt	nt
CCOC(=O)C1=C(c2ccccc2)O/C(=C(/C#N)C(F)(F)F)S1	97.2*	9.9	-2.5	1.1	113.1*

Assay outcomes (PubChem BioAssay)
